Experimental findings from PubChem BioAssay AID504332 (National Center for Advancing Translational Sciences (NCATS), 2011) are described below.

About 31,000 (8.9%) of roughly 350,000 compounds were called active. Inconclusive results (about 15%) are left out. The sample as a whole holds a higher share of actives than the screen did. Values without a mark were called inactive. Calls come from the whole dose curve; as a rule, active = well fitted inhibition curve with a large enough effect; inconclusive = small, poorly fitted or top-dose-only effect; inactive = no such curve, though single readings can be large or run the other way.
% is set by controls: 0 for no effect and ±100 for the full control effect; potency is the fitted concentration of half-maximal effect.

The target of the assay is Histone-lysine N-methyltransferase EHMT2 (Homo sapiens) (UniProt Q96KQ7). The assay can be described thus: qHTS Assay for Inhibitors of Histone Lysine Methyltransferase G9a. Note: nearly all actives have a fitted effect of over 75% in size. Particulars: G9a H3K9 monomethylation, AlphaScreen, 2 h; series mostly up to 59 µM; activity, negative = inhibition: at the top concentration. Summed up: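 AlphaScreen read-out: biotin-H3K9 peptide (500 nM) methylation by 20 nM enzyme with 20 uM SAM, 2 h at room temperature after 15 min compound preincubation; anti-monomethyl H3K9 antibody plus donor/acceptor beads, 10 min dark.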
Chain of Histone-lysine N-methyltransferase EHMT2 (Homo sapiens) (Q96KQ7 913-1193 limits assumed): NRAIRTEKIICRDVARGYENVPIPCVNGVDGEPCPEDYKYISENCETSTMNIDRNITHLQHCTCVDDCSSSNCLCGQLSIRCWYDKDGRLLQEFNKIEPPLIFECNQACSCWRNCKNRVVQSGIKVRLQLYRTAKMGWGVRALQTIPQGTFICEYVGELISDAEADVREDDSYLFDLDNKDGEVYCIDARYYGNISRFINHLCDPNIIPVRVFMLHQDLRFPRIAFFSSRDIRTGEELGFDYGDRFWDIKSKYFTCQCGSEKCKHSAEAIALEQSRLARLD
A general note: In qHTS, concentration-response curves come from the screen itself.
Consider `COCCN(C(=O)CSCc1ccc(C)cc1)c1c(N)n(CC(C)C)c(=O)[nH]c1=O`, for which the activity, negative = inhibition was 19% [at 12.7 µM]. For `Cc1cc(Cl)ccc1NC(=O)Cc1ccc(NC(=O)N2CCCCc3ccccc32)cc1`, the “activity, negative = inhibition” value was 7.58%. On to `CC(=O)c1ccc(N2CCN(C(=O)c3ccc(Cl)c(S(=O)(=O)NC4CC4)c3)CC2)c(F)c1`, for which the activity, negative = inhibition is -35.2% [at 102 µM]. Same read-out and setting: the result for `COc1ccc(CNC(=O)c2ccc(NS(=O)(=O)c3ccc4[nH]c(=O)[nH]c4c3)cc2)cc1OC` reads 19.8% [at 12.7 µM]; that for `CCOc1ccc(NC(=O)c2cnn(-c3ccccc3)c2-n2cccc2)cc1`, -16.2%.

For the molecule `COc1cccc2sc(N(CCCN(C)C)C(=O)C(c3ccccc3)c3ccccc3)nc12`, the Potency is 6.31 µM (active).

As for `Fc1ccc(OCc2nn3c(Cn4nnc5ccccc54)nnc3s2)cc1`, the Potency is 11.2 µM (active). Regarding `O=C(/C=C/c1ccccc1)c1ccoc1`, the activity, negative = inhibition is 10.3% [at 12.7 µM]. On to `Cc1ccc(CS(=O)(=O)c2ncc(Cl)c(C(=O)Nc3nnc(C)s3)n2)cc1`, for which the Potency was 14.1 µM (active). Consider `Cc1ccc(OCCSc2nc(C)c(Cc3ccccc3)c(=O)[nH]2)cc1`, for which the “activity, negative = inhibition” value is -9.13%. For the molecule `Cc1cc(-c2csc(N)n2)c(C)n1Cc1ccccc1`, the Potency was 28.2 µM (active). Regarding `Cc1ccc(CCNC(=O)c2ccc3c(c2)N(Cc2cc(C)ccc2C)C(=O)c2ccccc2S3=O)cc1` (stereo not drawn), the “activity, negative = inhibition” value was -23.3%. Still for that read-out and setting: with `O=c1c(-c2ccccc2)cnc2n1CCS2` the figure was 20.8% [at 12.7 µM]. With `COc1ccc(N2CCN(c3ccc([N+](=O)[O-])cc3Cl)CC2)cc1`, the Potency was 7.94 µM (active).

As to `Cc1ccc(Cl)cc1N1CCN(C(=O)c2cccc3c(=O)c(C)c(-c4ccccc4)oc23)CC1`, the Potency is 7.94 µM (active). On to `Cc1cc(SCc2c(F)cccc2Cl)nc(=O)[nH]1`, for which the “activity, negative = inhibition” value is -5.25% [at 0.501 µM]. `O=C(CSc1n[nH]c(-c2cccs2)n1)N1CCCCC1`: the “activity, negative = inhibition” value is -2.34% [at 2.33 µM]. With `O=C(CN1CCOC1=O)N1CCCC(Nc2ccc(F)c(F)c2)C1` (stereo not drawn), the “activity, negative = inhibition” value was 10.1%. Consider `O=C(O)c1ccc(Nc2nc(-c3ccccc3)c3cc(Br)ccc3n2)cc1`, for which the “activity, negative = inhibition” value is -2.63%. `COc1ccc(C(=O)N2CCC(c3nc4ccccc4o3)CC2)cc1`: the Potency result is “inactive”. With `C[n+]1ccccc1C1CCCC/C1=N\Nc1ccc([N+](=O)[O-])cc1[N+](=O)[O-]` (stereo not drawn), the Potency is 2 µM (active). Regarding `CCNC(=S)Nc1ccc(OC(F)(F)F)cc1`, the “activity, negative = inhibition” value was 13.3% [at 102 µM]. Still for that read-out and setting: with `Cc1nnc(N2CCC(C(=O)Nc3ccc(F)cc3)CC2)c2nn(-c3ccc(Cl)cc3)c(C)c12` the figure was -2.85%. Regarding `COc1ccccc1C(=O)Nc1c(C(=O)N(C)Cc2ccccc2)sc2nc(C)c(Cl)c(C)c12`, the “activity, negative = inhibition” value is -34.1%.

`Cc1ccc(NC(=O)C2CC2c2ccccc2)cc1` (stereo not drawn): the “activity, negative = inhibition” value is 18.3% [at 2.33 µM]. Still for that read-out and setting: with `Cc1cccc(NC(=S)Nc2ccc(Br)cc2)c1` the figure was 21.1%. Still for that read-out and setting: the result for `CCC(CC)C(=O)N1CCc2cc(OC)c(OC)cc2C1COc1ccc(F)cc1` (stereo not drawn) reads 10.1%. On the same count and under the same terms, the result for `CCc1cccc(CC)c1NC(=O)Cn1c(=O)c(-c2cc(C)ccc2NC(C)=O)nc2ccccc21` reads -7.86%.

`COC(=O)c1cc(NC(=O)c2cccnc2)ccc1N1CCOCC1`: the “activity, negative = inhibition” value was -2.27% [at 0.501 µM]. The same measure, in the same setting: with `COc1ccc(C(=O)NCc2ccc(C)cc2)cc1S(=O)(=O)N1CCCC1` the figure was -16.6% [at 0.0925 µM]; with `COC(=O)C1CCN(C(=O)NC2CC(=O)N(c3ccc4c(c3)OCCO4)C2)CC1` (stereo not drawn), 21.6% [at 0.501 µM]. The same measure, in the same setting: the result for `CCS(=O)(=O)c1ncc(N(Cc2ccc(F)cc2)Cc2ccco2)c(C(=O)Nc2cc(C)ccc2C)n1` reads 3.17%. Same read-out and setting: the result for `COc1ccccc1-c1nnc(SCC(N)=O)o1` reads -28.6%; that for `Cc1c(NS(=O)(=O)c2ccc(Cl)cc2)c(=O)n(-c2ccccc2)n1C`, 9.47%; that for `CC(=O)Nc1ccc(OCC(O)CN2CCN(c3ccccc3Cl)CC2)cc1` (stereo not drawn), 6.83%. For `Cc1ccc(-c2cc(C(F)(F)F)c(C#N)c(SCC(=O)Nc3ccccc3)n2)cc1`, the “activity, negative = inhibition” value is 6.72%. On the same count and under the same terms, the result for `CCC(=O)N1CCc2cc(CNC(=O)Nc3ccccc3Cl)ccc21` reads 10.3%; that for `COC(=O)c1c(NC(=O)c2ccc(Cl)c(Cl)c2)sc2c1CCCC2`, -44.1%.

As for `CCCNC(=O)c1ccc(N2CCC3(CC2)CC(c2cccc(Br)c2)=NO3)c(NC(=O)c2ccco2)c1`, the activity, negative = inhibition was 7.48% [at 2.33 µM].

Consider `CCN1C(=NCCc2cccnc2)N[C@@H](c2ccccc2)C(C(=O)OC)=C1C`, for which the Potency is 44.7 µM (active).

Regarding `Cn1c(=O)oc2cc(S(=O)(=O)CCC(=O)NCCc3ccc(Cl)cc3)ccc21`, the “activity, negative = inhibition” value is 3.51%. On the same count and under the same terms, the result for `Cc1cccc(N2CCN(C(=O)c3cnc(N4CCCC4)nc3C)CC2)c1C` reads 5.62% [at 12.7 µM]; that for `COC(=O)c1ccc(C)c(NC(=O)C2CC(=O)N(C3CCCC(C)C3C)C2)c1` (stereo not drawn), -4.66%; that for `CSc1ccc(C2c3c(oc4ccccc4c3=O)C(=O)N2CCCN2CCOCC2)cc1` (stereo not drawn), -2.82%. Take `Cc1c(-c2ccccc2)cn2c1-c1ccc(C)n1CC2`: the Potency was 44.7 µM (active). Turning to `FC(F)Oc1ccc(NC(=S)NCc2ccco2)cc1Cl`, the Potency was 50.1 µM (active).

As to `COc1cccc(-n2ccn(CC(=O)NCc3ccc(C)cc3)c(=O)c2=O)c1`, the “activity, negative = inhibition” value was 0.48%. For the molecule `CN1C(C(=O)NCc2ccco2)CC2Cn3c(nc4ccccc43)C21` (stereo not drawn), the “activity, negative = inhibition” value was 16.2% [at 2.33 µM].
